# In ChEMBL document CHEMBL3988442, “University of Dundee, Small-Polar-MMV Screening Library” (2021):
# Among all 48,000 compounds or so, about 13,000 (27%) showed an effect of 50% or more. The list shows a part of the results.
# Tested on: Wolbachia pipientis
# Experiment: Anti-Wolbachia Cell-Based Screen
# Assay type: functional
# Set-up: scale not given: in the data most compounds retested in dose-response had high values
# Details: 5 µM
row,SMILES,Percent Effect [%]
1,Cc1ccc(CNC(c2ccc(F)cc2)c2nccn2C)o1 (configuration not stated),6.945
2,CN(C)S(=O)(=O)N1C[C@@H]2CC[C@H](C1)N(CCC(=O)NCc1ccco1)C2,-9.336
3,O=S1(=O)CCC(S(=O)(=O)c2cccc(S(=O)(=O)N3CCCC3)c2)C1 (configuration not stated),102.5
4,CCc1c(C)nc(C)nc1N1CCC(NCCSc2nnnn2C)CC1,11.48
5,COCC1CN(S(C)(=O)=O)Cc2ncn(CC3CC3)c21 (configuration not stated),-3.416
6,Cn1ncc2c(NCC3CCS(=O)(=O)C3)nc(-c3ccncc3)nc21 (configuration not stated),10.96
7,Cc1cc(C)n(C2CN(C(=O)c3cn4ccsc4n3)C2)n1,-20.57
8,CNc1cc(N2CCCC2CNCc2cnc(C)cn2)ncn1 (configuration not stated),-4.576
9,Cn1cc(C[C@H]2[C@H](N3CCOCC3)CCN2C(=O)c2ccc[nH]2)cn1,-3.493
10,O=C(NCc1cc(C2CC2)n(C2CCCC2)n1)C1CC1,118.5
11,COc1cc(Br)c(CNC(C)c2nnc3n2CCC3)cc1OC (configuration not stated),2.226
12,CCc1cnc(CNC(=O)NC2CC(C)(C)OC2(C)C)s1 (configuration not stated),0.9333
13,CC(C)N(Cc1nccn1C)C(=O)c1cnc(O)cn1,-3.4
14,CCN(CC(C)O)C(=O)Nc1cnn(CCOC)c1 (configuration not stated),-12.18
15,Cc1nc(C)n(CC2CCCCN2CCCS(=O)(=O)N(C)C)n1 (configuration not stated),-10.86
16,COCCC1(CNC(=O)NCC2CCCS2)CCCC1 (configuration not stated),-6.803
17,O=C(O)C(F)(F)F.O=C(O)C(F)(F)F.c1ccc(O[C@H]2CO[C@@]3(CCN(Cc4ccc5c(c4)OCO5)C3)C2)nc1,2.667
18,O=S(=O)(Cc1ccc(F)cc1)N1CCN(CC(O)C2CC2)CC1 (configuration not stated),-13.11
19,CC(=O)N1CCN(C(=O)NCCCN(C(C)C)S(C)(=O)=O)CC1,-2.467
20,CC(c1ccco1)N(C(=O)COc1ccc(C#N)cc1)C1CC1 (configuration not stated),1.408
21,CCn1c(C)nnc1CN(C)C1CCN(CC2CCC2)C1 (configuration not stated),111.4
22,CC(=O)Nc1cnc(-n2ccnc2)nc1,0.9267
23,COCC(O)CN1CCC(=O)N(CC(=O)C(C)(C)C)Cc2ccccc21 (configuration not stated),110.3
24,Cl.O=C(NCCn1nc(C2CCNC2)c2cccnc21)C1CC1 (configuration not stated),104.4
25,CCOc1ccc(CCCC(=O)N2CCC(C(=O)NC)C2)cc1C (configuration not stated),83.39
26,Cc1cc(C)n(C2CCCN(C(=O)c3ccc(N(C)C)nc3)C2)n1 (configuration not stated),99.92

row,SMILES,Percent Effect [%]
1,COC(=O)[C@H]1CN(C(=O)NC(C)C)CCN1C(=O)C1CCCCC1,-4.407
2,CC(C)CCC(=O)NC(C#N)CC(C)C (configuration not stated),5.343
3,CCOC(C)c1nc(Cn2cc(C(=O)NC)ccc2=O)cs1 (configuration not stated),-7.956
4,CN(C)Cc1cnc2n1CCN(C(=O)Cc1ccsc1)CC2.O=C(O)C(F)(F)F,-7.652
5,CCC(Nc1ccc(CCN2CCCCC2)cc1)C(N)=O (configuration not stated),104.3
6,Cn1ccnc1CN1CCOC[C@H]1c1nc(C(C)(C)C)co1,-3.783
7,CCC1=N[C@@]2(CC[C@@H]3CN(C(=O)NC(C)C)C[C@@H]32)C(=O)N1C,-5.226
8,CCCn1[nH]cc/c1=N\C(=O)CN1CCc2cnc(C(C)C)nc2C1,129.2
9,CN1C[C@H](O)[C@]2(CCN(Cc3ccc(F)c(F)c3)C2)S1(=O)=O,108.2
10,COCCN(C)CCN1CC2(CCN(C(=O)C3CCOC3)CC2)OC1=O (configuration not stated),-2.366
11,c1ccc(CN2CCC(CNc3ncnc4c3CCNCC4)CC2)cc1,97.41
12,FC(F)(F)c1ccccc1CN1CCOC[C@H](Oc2cccnc2)C1,-13.87
13,O=S(=O)(c1ccc(F)cc1)N1CCCCC1c1cc[nH]n1 (configuration not stated),93.21
14,CCCc1nnc(N2CCN(c3cccc(OC)c3)C(=O)C2)o1,11.57
15,Cc1noc(C)c1C1CCCN1CCC(=O)N1CCc2ccccc2C1 (configuration not stated),-8.027
16,CC(C)NC(=O)CCNC(=O)Nc1cnn(-c2ccccc2Cl)c1,-14.09
17,CN(C)CC1(O)CCN(S(=O)(=O)c2cccc(F)c2)C1 (configuration not stated),142.4
18,CNC(=O)C1CCC(NC(=O)c2cc(C3CC3)n(C(C)(C)C)n2)CC1 (configuration not stated),117.3
19,F[C@@H]1CN(Cc2cccnc2)C[C@@H]1OCc1nc2ccccc2[nH]1,10.94
20,O=C(NCC1CC1)C1CN(C(=O)NC2CCCC2)Cc2cncn2C1 (configuration not stated),100.7
21,O=S(=O)(NCc1ccccc1Cn1cncn1)N1CCCCC1,112.9
22,CCc1nc(C2CCCN2C(=O)CCCOc2cccc(F)c2)no1 (configuration not stated),-10.09
23,CCc1[nH]ncc1C(=O)N1CCN(c2nccc(OC)n2)CC1,-7.097
24,Cn1cc(C2(C)CN(Cc3ccc(O)c(Cl)c3)CCO2)cn1 (configuration not stated),-11.09
25,CCN1CCCC1CN(CCN(C)C)S(=O)(=O)c1cccc(C#N)c1 (configuration not stated),-13.07
26,O=C(NCc1cc(N2CCOCC2)ncn1)c1cccc(CO)n1,-9.818

row,SMILES,Percent Effect [%]
1,Cc1ccsc1C(=O)N1CC[C@H]2CO[C@H](CN(C)C)[C@H]2C1.O=C(O)C(F)(F)F,3.155
2,O=C(NCCN1CCNCC1)c1c(O)c2ccccc2[nH]c1=O,23.98
3,CCn1cc(CN(C)S(=O)(=O)N2CCCC2c2ccco2)cn1 (configuration not stated),-4.974
4,CC(C)n1[nH]c(=O)c2c1NC(=O)CC2c1cccc(OC(F)F)c1 (configuration not stated),18.26
5,Cc1cccc2cc(C(=O)N3CCC(F)(F)CC3)n(C)c12,5.497
6,CC(C)n1cnnc1CN(C)C1CCCNC1 (configuration not stated),-12.15
7,O=C(C[C@@H]1COC[C@H]2CN(Cc3ccsc3)C[C@@H]12)N1CCCC1,-43.11
8,O=C1N(c2cccc(Cl)c2)Cc2nc(=O)n(Cc3cccc(F)c3)n21,-1.382
9,O=C1CCC2(CCN(Cc3cc(F)ccc3Cl)CC2)CN1C1CCCC1,-0.02537
10,COc1ccc(F)cc1CN1CCCn2nc(CNS(C)(=O)=O)cc2C1,6.854
11,Cc1cccc(Nc2ccc(C3CCN(Cc4ncc[nH]4)CC3)nc2)n1,108.6
12,Cc1ccccc1C(=O)NCc1ccc(N2CCNC(=O)C2)c(F)c1,-11.32
13,Cc1cc(CNC(=O)NCc2cccs2)no1,116.2
14,COc1ccc(CN2CCO[C@H]3CN(C4CCC4)CC[C@H]3C2=O)cc1.O=C(O)C(F)(F)F,-4.57
15,Cc1nc(C)n(CC2CCCN2Cc2ncc(C(C)(C)C)o2)n1 (configuration not stated),109.1
16,O=C(CCc1ccccc1)N1CCCCC1Cn1cccn1 (configuration not stated),99.73
17,CCc1ncc(-c2nccn2-c2cccc(CC(=O)O)c2)cn1,-3.277
18,O=c1[nH]c(=O)n(CC(O)c2ccc(F)cc2F)cc1Cl (configuration not stated),-0.7239
19,N[C@H]1CN(C(=O)c2ccc(Cl)cc2F)C[C@@H]1C1CC1,-16.98
20,CS(=O)(=O)CCC(=O)N1CCC2(CCCN(C3CCOCC3)C2=O)C1 (configuration not stated),-5.583
21,CCOc1cc(C(=O)O)cc(-c2ccccc2)c1OC,-26.33
22,O=S1(=O)CCN(c2nc(C3CC3)ns2)CC1,-15.72
23,CCNC(=O)[C@@H]1C[C@H](NC(=O)Cc2ccsc2)CN1Cc1ccc(C)o1,8.656
24,O=C(Nc1ccc(-c2ccccc2)cn1)C1CCN(C(=O)C2CC2)CC1,26.94
25,CCC(CO)N(Cc1ccco1)C(=O)c1cccc(C)c1O (configuration not stated),-5.185
26,Cc1nc(C)n(C2CCCN(C(=O)c3ccc4c(c3)COC4)C2)n1 (configuration not stated),-5.905

row,SMILES,Percent Effect [%]
1,Cn1c(=O)c2c(n3ncnc13)NC(=O)CC2c1cccc(F)c1 (configuration not stated),120.7
2,Cc1nn(C)cc1C(=O)N1CCCN(C2Cc3ccccc3C2)CC1,-1.892
3,COc1ccc(F)c(-c2nccn2CCN2CCCC2)c1,-4.269
4,CNc1cncc(C2CCCN2Cc2ccccc2OCC(=O)O)n1 (configuration not stated),-10.59
5,COc1cccc(CN(C)C(=O)CCC(=O)c2ccc(Cl)cc2)c1OC,-4.229
6,CC(NCc1ccc(OCC(N)=O)cc1)c1ccc(Cl)cc1Cl.Cl (configuration not stated),-2.997
7,Cc1ccc(CN2CCOCC2c2[nH]ncc2C)cn1 (configuration not stated),135.2
8,Cc1cc(C2CCCN2C(=O)NCc2cccnc2)on1 (configuration not stated),-8.527
9,CCc1nnsc1-c1nc(C(C)C)nn1-c1ccc2c(c1)OCO2,11.97
10,Cc1n[nH]c(CN2CCN(CC3CC3)[C@@H]3CS(=O)(=O)C[C@@H]32)n1,6.272
11,O=C(NCCNc1ccc(C(F)(F)F)cn1)c1ccc(Cl)cc1F,105.2
12,Cc1noc(C)c1-c1cc(CCC2CN(CCC(N)=O)CCO2)ncn1 (configuration not stated),120.1
13,CCc1cc(N2C[C@H](C3CC3)[C@@H](N)C2)nc(N2CCOCC2)n1,-5.197
14,CN(C)c1cc(CNC(=O)Nc2nccs2)ccn1,125
15,CN(C)CCN1CCC2(CCN(C(=O)c3ccncc3)CC2)C1=O.O=C(O)C(F)(F)F.O=C(O)C(F)(F)F,99.78
16,Clc1ccc(-c2cnc(CNC3CCc4ncnn4C3)o2)cc1 (configuration not stated),-3.633
17,CN1CCc2ncc(CNc3cc(N(C)C)ncn3)n2CC1.O=C(O)C(F)(F)F,-9.651
18,Cc1cnn(CCNCC(=O)NCc2ccccc2)c1,3.726
19,Cc1cc(-c2cnn(CCNC(=O)C3CCCO3)c2C2CC2)on1 (configuration not stated),-7.58
20,Cc1cc(C)cc(NC(=O)CN2CCCC(n3cncn3)C2)c1 (configuration not stated),8.702
21,Cc1ccc(N2CCCN(C(=O)CCc3nccs3)CC2)nn1,105.9
22,Cc1nc(NC(=O)C(C)S(C)(=O)=O)sc1Cc1ccccc1F (configuration not stated),-3.086
23,COc1cccc(N2CCC(CNc3cc(C)nc4ncnn34)C2)c1 (configuration not stated),-5.133
24,O=C(c1cnco1)N1CCCC(Cc2nccs2)C1 (configuration not stated),-3.557
